Measured values taken from PubChem BioAssay (Tox21).
“And” between values parts separate entries of the source, which are not always exact repeats. Equal values may be shown once. Inconclusive results are not listed. A call without a number means that no potency is given here. More than one record can exist for a structure, and the calls need not agree. The source made the active and inactive calls. Unless noted, calls come from the whole dose curve; as a rule, active = well fitted curve in the direction sought with a large enough effect in the repeat runs; inconclusive = weak or mixed curves; inactive = no such curve, though single readings can be large; an effect the other way counts as inactive or inconclusive. Positions of bridges follow the written chain, without caps; N, C: chain ends. Non-standard residues stand in square brackets, D forms with d. Residues, ends and D or L forms follow the SMILES beside them. ξ: configuration not given here. *: point of attachment. d(aThr) = C[C@@H](O)[C@@H](N)C(=O)O; ξThr(3R) = C[C@@H](O)C(N)C(=O)O; X3 = CC[C@@H](C)CCCCC(=O)*; dDab = NCC[C@@H](N)C(=O)O

Experiments:
[1] = qHTS assay to identify small molecule antagonists of the glucocorticoid receptor (GR) signaling pathway - cell viability counter screen (AID 720693); note: nearly all actives have a fitted effect of over 55% in size; note: potency is the fitted concentration of half-maximal effect
[2] = qHTS assay for identifying genotoxic compounds that show differential cytotoxicity against isogenic chicken DT40 cell lines with known DNA damage response pathways - wild type cell line (AID 743012); note: nearly all actives have a fitted effect of over 60% in size; note: potency is the fitted concentration of half-maximal effect
Method in brief: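 Viability of DNA repair-proficient chicken DT40 cells was assessed by CellTiter-Glo luminescence following 40 h compound exposure at 37 C/5% CO2.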

[3] = qHTS assay for identifying genotoxic compounds that show differential cytotoxicity against isogenic chicken DT40 cell lines with known DNA damage response pathways - Rad54/Ku70 mutant cell line (AID 743015); note: nearly all actives have a fitted effect of over 60% in size; note: potency is the fitted concentration of half-maximal effect
[4] = qHTS assay to identify small molecule antagonists of the androgen receptor (AR) signaling pathway - cell viability counter screen (AID 743033; note: nearly all actives have a fitted effect of over 45% in size; note: potency is the fitted concentration of half-maximal effect)
[5] = qHTS assay to identify small molecule antagonists of the androgen receptor (AR) signaling pathway using the MDA cell line - cell viability counter screen (AID 743041; note: nearly all actives have a fitted effect of over 45% in size; note: potency is the fitted concentration of half-maximal effect)
Method in brief: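 Using the breast carcinoma line MDA-kb2 AR-luc, test chemicals were co-incubated with R1881 for 16 h; CellTiter-Fluor reagent, added at 15.5 h, provided a fluorescence measure of live cells.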

[6] = target: Androgen receptor (Homo sapiens) (UniProt P10275); experiment: qHTS assay to identify small molecule agonists of the androgen receptor (AR) signaling pathway using the MDA cell line (AID 743040; note: nearly all actives have a fitted effect of over 20% in size)
Sequence of Androgen receptor (Homo sapiens) (P10275 whole entry, looked up): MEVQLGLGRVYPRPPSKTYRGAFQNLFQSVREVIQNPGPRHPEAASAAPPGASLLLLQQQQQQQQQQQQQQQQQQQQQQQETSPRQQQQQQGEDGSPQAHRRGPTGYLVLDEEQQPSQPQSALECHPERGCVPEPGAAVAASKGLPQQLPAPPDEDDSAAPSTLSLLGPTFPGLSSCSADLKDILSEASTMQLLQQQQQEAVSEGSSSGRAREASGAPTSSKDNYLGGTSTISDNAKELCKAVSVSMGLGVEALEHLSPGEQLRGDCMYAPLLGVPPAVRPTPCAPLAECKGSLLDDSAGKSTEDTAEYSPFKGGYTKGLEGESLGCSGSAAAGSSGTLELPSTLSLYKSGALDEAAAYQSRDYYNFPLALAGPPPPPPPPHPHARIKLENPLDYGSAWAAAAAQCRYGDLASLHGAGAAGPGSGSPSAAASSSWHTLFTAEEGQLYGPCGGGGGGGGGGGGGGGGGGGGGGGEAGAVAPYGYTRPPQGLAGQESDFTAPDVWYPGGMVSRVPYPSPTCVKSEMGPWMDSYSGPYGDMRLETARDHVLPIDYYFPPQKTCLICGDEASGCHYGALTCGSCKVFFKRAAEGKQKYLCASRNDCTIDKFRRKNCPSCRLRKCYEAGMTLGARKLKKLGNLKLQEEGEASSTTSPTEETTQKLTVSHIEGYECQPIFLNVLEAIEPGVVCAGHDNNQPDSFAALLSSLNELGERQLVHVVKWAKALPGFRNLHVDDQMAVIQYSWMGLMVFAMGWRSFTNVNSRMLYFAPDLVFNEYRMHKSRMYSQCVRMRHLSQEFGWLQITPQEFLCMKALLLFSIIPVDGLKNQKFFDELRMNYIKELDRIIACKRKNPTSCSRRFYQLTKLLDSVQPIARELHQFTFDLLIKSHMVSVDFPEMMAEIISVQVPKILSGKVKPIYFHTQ
Method in brief: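 Stable MMTV-luciferase reporter in MDA-kb2 cells; note the promoter carries GR as well as AR response elements. 16 h compound treatment, 37C, 0% CO2; ONE-Glo luminescence endpoint.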

[7] = target: Androgen receptor (Homo sapiens) (UniProt P10275); experiment: qHTS assay to identify small molecule antagonists of the androgen receptor (AR) signaling pathway using the MDA cell line (AID 743042; note: nearly all actives have a fitted effect of over 55% in size)
Method in brief: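 Antagonist mode: compounds plus R1881 agonist added to MDA-kb2 AR-luc cells, incubated 16 h at 37C. Luciferase reporter luminescence quantified, with multiplexed CellTiter-Fluor readout for cell viability.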

[8] = target: Androgen receptor (Homo sapiens) (UniProt P10275); experiment: qHTS assay to identify small molecule agonists of the androgen receptor (AR) signaling pathway (AID 743036; active = well fitted activation curve with a large enough effect in the signal ratio in the repeat runs, with a control signal flat, not every such curve was filed as active; the % refers to the signal ratio)
Method in brief: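 In this Tox21 qHTS, 2,000 HEK293 AR-bla cells per well were incubated with compounds for 16 h at 37C and 5% CO2. Fluorescence intensity was recorded 2 h after adding LiveBLAzer B/G FRET substrate at room temperature.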

[9] = target: Androgen receptor (Homo sapiens) (UniProt P10275); experiment: qHTS assay to identify small molecule antagonists of the androgen receptor (AR) signaling pathway (AID 743035; active = well fitted inhibition curve with a large enough effect in the signal ratio in the repeat runs, not every such curve was filed as active; the % refers to the signal ratio)
Method in brief: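 Reporter HEK293 cells were exposed to compounds and R1881 overnight (16 h, 37C); beta-lactamase activity was then quantified by FRET fluorescence.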

Row | Compound | Potency [1] | Potency [2] | Potency [3] | Potency [4] | Potency [5] | Potency [6] | Potency [7] | Potency [8] | Potency [9]
1 | CCNC(=O)[C@@H]1CCCN1C(=O)[C@H](CCCN=C(N)N)NC(=O)[C@H](CC(C)C)NC(=O)[C@@H](Cc1c[nH]c2ccccc12)NC(=O)[C@H](Cc1ccc(O)cc1)NC(=O)[C@H](CO)NC(=O)[C@H](Cc1c[nH]c2ccccc12)NC(=O)[C@H](Cc1cnc[nH]1)NC(=O)[C@@H]1CCC(=O)N1 | 19 µM (active) | 0.841 µM (active) | 1.06 µM (active) | 23.9 µM (active) | 11.9 µM (active) | – | – | – | –
2 | COCC1=C(C(=O)OC(C)OC(=O)OC(C)C)N2C(=O)[C@@H](NC(=O)/C(=N\OC)c3csc(N)n3)[C@H]2SC1 (some centres not stated) | inactive | 1.68 µM (active) and inactive | 1.06 µM (active) and inactive | inactive | inactive | – | – | – | –
3 | C/C=C1\NC(=O)[C@H]2CSSCC/C=C/[C@H](CC(=O)N[C@H](C(C)C)C(=O)N2)OC(=O)C(C(C)C)NC1=O (some centres not stated) | 2.39 µM (active) | 0.0013 µM (active) | 0.0017 µM (active) | 4.77 µM (active) | 7.5 µM (active) | inactive | inactive | – | –
4 | Cc1nc(NS(=O)(=O)c2ccc(N)cc2)nc(C)c1Br | inactive | inactive | inactive | inactive | inactive | – | – | – | –
5 | NCCCNCCCCNC(=O)C(O)NC(=O)CCCCCCN=C(N)N (configuration not stated) | inactive | 1.06 µM (active) | 0.841 µM (active) | inactive | inactive | – | – | – | –
6 | CN[C@@H]1[C@H](O[C@H]2[C@H](O[C@H]3[C@H](O)[C@@H](O)[C@H](N=C(N)N)[C@@H](O)[C@@H]3N=C(N)N)O[C@@H](C)[C@]2(O)C=O)O[C@@H](CO)[C@H](O)[C@H]1O | inactive | inactive | inactive | inactive | inactive | – | – | – | –
7 | C=C1CC[C@H](O)CC1=C/C=C1\CCC[C@]2(C)[C@@H]([C@H](C)CC[C@@H](O)C(C)(C)O)CC[C@@H]12 | 21.3 µM (active) | 7.5 µM (active) | 13.3 µM (active) | inactive | inactive | inactive | inactive | inactive | –
8 | N#CC(c1ccc(Cl)cc1)c1c(Cl)cc(-n2ncc(=O)[nH]c2=O)cc1Cl (configuration not stated) | inactive | 29.8 µM (active) | 29.8 µM (active) | inactive | inactive | inactive | inactive | – | –
9 | CC[C@@H](C)CCCCC(=O)N[C@H](CCN)C(=O)N[C@@H](C(=O)N[C@H](CCN)C(=O)N[C@@H]1CCNC(=O)C([C@@H](C)O)NC(=O)[C@@H](CCN)NC(=O)[C@@H](CCN)NC(=O)[C@@H](CC(C)C)NC(=O)[C@@H](Cc2ccccc2)NC(=O)[C@@H](CCN)NC1=O)[C@@H](C)O (stereo partly drawn) (X3-[dDab][d(aThr)][dDab][dDab][dDab][dF][dL][dDab][dDab][ξThr(3R)]; lactam 4-C) | inactive | inactive | inactive | inactive | inactive | – | – | – | –
10 | CC[C@H](C)[C@@H]1NC(=O)[C@H](Cc2ccc(O)cc2)NC(=O)[C@@H](N)CSSC[C@@H](C(=O)N2CCC[C@H]2C(=O)N[C@@H](CC(C)C)C(=O)NCC(N)=O)NC(=O)[C@H](CC(N)=O)NC(=O)[C@H](CCC(N)=O)NC1=O | inactive | inactive | inactive | inactive | inactive | – | – | – | –
11 | CCC(=O)NS(=O)(=O)c1ccc(-c2c(-c3ccccc3)noc2C)cc1 | inactive | inactive | inactive | inactive | inactive | – | – | – | –
12 | CCOC(=O)[C@H](CCc1ccccc1)N[C@H]1CCCN2CCC[C@@H](C(=O)O)N2C1=O | inactive | inactive | inactive | inactive | inactive | – | – | – | –
13 | Cn1cc(NC(=O)c2cc(NC(=O)c3cc(NC=O)cn3C)cn2C)cc1C(=O)NCCC(=N)N | inactive | inactive | inactive | inactive | inactive | – | – | – | –
14 | CCCc1ccc(C(=O)O)cc1 | inactive | inactive | inactive | inactive | inactive | – | – | – | –
15 | CNC(=O)c1c(I)c(C(=O)NCC(=O)Nc2c(I)c(C(=O)O)c(I)c(C(=O)NCCO)c2I)c(I)c(N(C)C(C)=O)c1I | inactive | inactive | inactive | inactive | inactive | – | – | – | –
16 | CC[C@H](CC[C@@H](C)[C@H]1CC[C@H]2[C@@H]3CC=C4C[C@@H](O)CC[C@]4(C)[C@H]3CC[C@]12C)C(C)C | inactive | inactive | inactive | inactive | inactive | – | – | – | –
17 | CC(/C=C/C=C(\C)C(=O)O[C@@H]1O[C@H](CO[C@@H]2O[C@H](CO)[C@@H](O)[C@H](O)[C@H]2O)[C@@H](O)[C@H](O)[C@H]1O)=C\C=C\C=C(C)\C=C\C=C(/C)C(=O)O[C@@H]1O[C@H](CO[C@@H]2O[C@H](CO)[C@@H](O)[C@H](O)[C@H]2O)[C@@H](O)[C@H](O)[C@H]1O | inactive | inactive | inactive | inactive | inactive | – | – | – | –
18 | CCCCC(=O)N(Cc1ccc(-c2ccccc2-c2nn[nH]n2)cc1)[C@@H](C(=O)O)C(C)C | inactive | inactive | inactive | inactive | inactive | – | – | – | –
19 | CC(=O)O[C@H]1CC[C@@]2(C)C(=CC[C@H]3[C@@H]4CC[C@H](C(C)=O)[C@@]4(C)CC[C@@H]32)C1 | inactive | inactive | inactive | inactive | inactive | – | – | – | –
20 | CCC(Oc1ccccc1)C(=O)N[C@@H]1C(=O)N2[C@@H]1SC(C)(C)[C@@H]2C(=O)O (some centres not stated) | inactive | inactive | inactive | inactive | inactive | – | – | – | –
21 | CCOC(=O)Nc1ccc2c(c1)N(C(=O)CN(C)C)c1ccccc1CC2 | inactive | 61.1 µM (active) | – | inactive | – | – | – | – | –
22 | O=C1CCC(=O)N1CO | inactive | inactive | inactive | – | inactive | – | – | – | –
23 | O=C(COc1ccc(Cl)cc1)OCCNC12CC3CC(CC(C3)C1)C2 | inactive | inactive | – | inactive | inactive | – | – | – | –
24 | CNC(C)CCC=C(C)C (configuration not stated) | inactive | 23.7 µM (active) | – | inactive | inactive | – | – | – | –
25 | C[C@]12CC[C@@H]3c4ccc(O)cc4CC[C@H]3[C@@H]1CC[C@@H]2OP(=O)(O)O | inactive | inactive | inactive | inactive | inactive | – | – | – | –
26 | CC(C)=CCC/C(C)=C/C=C/C(C)=C/C=C/C(C)=C/C=C/C=C(C)/C=C/C=C(C)/C=C/C=C(\C)CCC=C(C)C | inactive | 29.8 µM (active) | – | inactive | inactive | inactive | inactive | – | –
27 | O=C(O)CC/C=C\CC[C@@H]1[C@@H](N2CCCCC2)[C@@H](O)C[C@@H]1OCc1ccc(-c2ccccc2)cc1 | inactive | 13.3 µM (active) | – | inactive | inactive | inactive | inactive | inactive | –
28 | CCC(c1ccccc1)c1noc(CCN(CC)CC)n1 (configuration not stated) | inactive | 23.7 µM (active) | – | inactive | inactive | – | inactive | – | inactive
29 | COC(=O)[C@H]1[C@H]2C[C@@H]3c4[nH]c5ccccc5c4CCN3C[C@H]2C[C@@H](OC(=O)c2cc(OC)c(OC)c(OC)c2)[C@@H]1OC | inactive | 1.06 µM (active) and 11.9 µM (active) | 1.68 µM (active) and 26.6 µM (active) | – | inactive | – | – | – | –
30 | COc1ccc(CCNCC(O)COc2cccc(C)c2)cc1OC (configuration not stated) | inactive | 26.6 µM (active) | – | inactive | inactive | inactive | inactive | inactive | –
